Data published in PubChem BioAssay AID2221 (Broad Institute, 2009).
Hit rate of the full screen: of about 290,000 compounds, about 2,200 (0.76%) were called active. Rule as the data show it: active = inhibition above about 30%; inconclusive = no clear call, values can overlap the other calls; inactive = below that. The list comes from a sample in which actives are over-represented; it also holds similar structures and randomly drawn compounds.

target: Protein RecA (Mycobacterium tuberculosis (strain ATCC 25618 / H37Rv)) (UniProt P9WHJ3); test: Mtb RecA intein splicing inhibitors, primary screen, biochemical, fluorescence, HTS (AID 2221); conditions: cell-free RecA intein splicing, stronger effect = higher value, concentration not given here;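 also: 0% = vehicle wells and 100% = reference inhibitor control wells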
Sequence (P9WHJ3 whole entry, looked up): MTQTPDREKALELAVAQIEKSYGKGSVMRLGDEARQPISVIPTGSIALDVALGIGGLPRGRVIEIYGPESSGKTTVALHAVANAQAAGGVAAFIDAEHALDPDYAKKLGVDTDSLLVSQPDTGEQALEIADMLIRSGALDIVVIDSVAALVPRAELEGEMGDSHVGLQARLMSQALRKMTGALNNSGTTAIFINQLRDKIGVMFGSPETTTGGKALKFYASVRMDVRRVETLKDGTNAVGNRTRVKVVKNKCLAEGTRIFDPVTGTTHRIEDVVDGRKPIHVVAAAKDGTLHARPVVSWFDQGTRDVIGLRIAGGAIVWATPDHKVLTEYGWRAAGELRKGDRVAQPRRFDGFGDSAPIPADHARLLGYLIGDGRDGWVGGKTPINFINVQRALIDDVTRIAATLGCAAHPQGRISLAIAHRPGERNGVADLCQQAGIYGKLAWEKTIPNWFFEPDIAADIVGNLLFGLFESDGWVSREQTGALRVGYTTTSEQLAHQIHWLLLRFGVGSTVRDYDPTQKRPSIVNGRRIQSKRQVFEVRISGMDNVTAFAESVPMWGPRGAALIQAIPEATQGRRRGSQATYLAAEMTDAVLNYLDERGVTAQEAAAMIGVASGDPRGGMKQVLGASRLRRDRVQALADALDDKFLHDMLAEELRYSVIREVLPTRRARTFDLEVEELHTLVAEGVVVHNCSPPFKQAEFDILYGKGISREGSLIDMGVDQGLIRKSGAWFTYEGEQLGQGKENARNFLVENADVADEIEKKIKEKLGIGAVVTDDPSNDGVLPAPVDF

Row | SMILES | inhibition
1 | CCOC(=O)c1ccc(NC(=O)c2cc(=O)[nH]c3ccccc23)cc1 | -5.09% (inactive)
2 | O=C(COc1coc(CN2CCN(c3ccccc3F)CC2)cc1=O)N1CCc2ccccc21 | -2.58% (inactive)
3 | Cc1nn(-c2ccc([N+](=O)[O-])cc2)c(N)c1-c1ccccc1 | 0.233% (inactive)
4 | CCOC(=O)c1sc(NC(=O)CCN2CCOCC2)c(C(=O)OCC)c1C | 2.17% (inactive)
5 | COc1cccc(N2C(=O)CN(Cc3ccccc3)C2=S)c1 | 0.665% (inactive)
6 | Cc1cc(C(=O)N/N=C/c2ccccc2[N+](=O)[O-])c(C)o1 | -1.48% (inactive)
7 | Cc1[nH]n(-c2cccc(Cl)c2)c(=O)c1-c1ccc(Cl)cc1 | 8.51% (inactive)
8 | COC(=O)CC1=NN(c2ccccc2)C(=O)C1 | 76.6% (active)
9 | CN(c1ccc(OCC(=O)O)cc1)S(=O)(=O)c1ccc2ccccc2c1 | 1.36% (inactive)
10 | CC(=O)C1C(c2cccc(Oc3ccccc3)c2)NC(=O)NC1(O)C(F)(F)F (stereo not drawn) | -2.89% (inactive)
11 | COc1ccc(Nc2ncc(F)c(N3CCOCC3)n2)cc1 | -0.77% (inactive)
12 | CN(C)c1ccc(C=NCCc2ccc(S(N)(=O)=O)cc2)cc1 | -4.96% (inactive)
13 | COc1ccc(-c2cc(C(F)(F)F)nc(S(C)(=O)=O)n2)cc1OC | 42% (active)
14 | COc1ccc(CN(C)C(=O)CC(c2ccccc2)c2ccccc2)cc1 | 12% (inactive)
15 | Cc1ccc(SCC2=NNC(=O)C2)cc1 | 87.8% (active)
16 | CSc1ncc(Cl)c(C(=O)Nc2cc(C)ccc2C)n1 | -0.95% (inactive)
17 | O=C(C(Cc1ccccc1)n1cccc1)N1CCN(C2CCCCC2)CC1 (stereo not drawn) | 1.21% (inactive)
18 | COc1ccc(N(C(=O)c2snc(C(N)=O)c2N)C(C(=O)NC2CCCC2)c2ccc(C)o2)c(OC)c1 (stereo not drawn) | 5.96% (inactive)
19 | CN(c1ccccc1)c1ccc([N+](=O)[O-])c2nonc12 | 63.5% (active)
20 | COc1ccccc1OCCCCCCN1CCN(C)CC1 | -1.55% (inactive)
21 | Cc1cc(C=O)c(C)n1-c1ccc(NC2CCCCC2)c([N+](=O)[O-])c1 | 15.3% (inactive)
22 | O=C(Cc1ccc2c(c1)CCCC2)Nc1ccccc1Cl | 5.79% (inactive)
23 | COc1ccc(N=C(C)c2sc3ccccc3c2O)cc1 | 0.51% (inactive)
24 | Cc1nn(Cc2ccccc2)c2c1C(c1ccccc1)C(C#N)=C(N)O2 (stereo not drawn) | 66.3% (active)

Row | SMILES | inhibition
25 | O=C1c2cccc3c([N+](=O)[O-])ccc(c23)C(=O)N1CC1CCCO1 (stereo not drawn) | -70.4% (inactive)
26 | Cc1ccc(N(Cc2cc(=O)[nH]c3ccccc23)C(=O)CCl)cc1 | 69.5% (active)
27 | Cc1nn(C)c(C)c1NS(=O)(=O)c1ccc(OC(F)(F)F)cc1 | 0.692% (inactive)
28 | O=C1c2oc3ccc(Br)cc3c(=O)c2C(c2cccc(F)c2)N1CCO (stereo not drawn) | 1.67% (inactive)
29 | CCOC(=O)C(C)n1cnc2c(nnn2-c2ccc(F)cc2)c1=O (stereo not drawn) | -0.542% (inactive)
30 | Cc1cccc(NC(=O)c2nc[nH]c2C(=O)NCC(=O)OCc2ccccc2)c1 | -3.32% (inactive)
31 | O=C(Cc1ccccc1)Nc1ccc(C(=O)Nc2ccccc2C(=O)O)cc1 | 0.81% (inactive)
32 | COC(=O)c1sc(-c2ccc(C(C)(C)C)cc2)cc1NC(=O)/C=C/C(=O)O | 88.1% (active)
33 | O=C(c1cccc(N2CCCC2=O)c1)N1CCOCC1 | 2.18% (inactive)
34 | CCOC(=O)N1CCC(NC(=O)COc2cc(=O)n(C)c3ccccc23)CC1 | -3.15% (inactive)
35 | NNC(=O)C1CC(O)CN1S(=O)(=O)c1ccc(Cl)cc1 (stereo not drawn) | 0.0391% (inactive)
36 | Cc1ccc(N(Cc2cc3ccccc3[nH]c2=O)C(=O)c2cccs2)cc1 | 0.4% (inactive)
37 | Cc1ccc(NC(=O)N2CCSc3ccccc32)cc1 | -0.155% (inactive)
38 | Cc1ccc(C(=O)N/N=C\c2cc(Br)c(Br)o2)cn1 | 32% (active)
39 | CC(=O)c1cccc(NC(=O)c2ccncc2)c1 | -0.301% (inactive)
40 | NC(=O)C[C@@H]1NC(=O)CNC(=O)c2cc([N+](=O)[O-])cc(I)c2NCCC(C(N)=O)NC1=O (stereo partly drawn) | 1.58% (inactive)
41 | O=C(CCN1C(=O)/C(=C/c2cccs2)SC1=S)NNC(=O)c1cccc(O)c1 | -2.74% (inactive)
42 | CC(C)(C)n1nc(Cc2cccc3ccccc23)c(C#N)c1N | 4.34% (inactive)
43 | CC1(C)CC(=O)C(N=Nc2ccc(S(=O)(=O)N3CCCCCC3)cc2)=C(O)C1 | -0.925% (inactive)
44 | CN1CCc2nc(SC(C(=O)O)c3ccccc3)c(C#N)c(-c3cccs3)c2C1 (stereo not drawn) | 34.8% (active)
45 | NC1=NN(c2cccc(C(=O)O)c2)C(=O)C1 | 83.8% (active)
46 | CCCC/C(C)=N/NC(=O)NC1CCCCC1 | -5.59% (inactive)
47 | CSc1ccccc1NC(=O)C(C)N1C(=O)c2ccccc2S1(=O)=O (stereo not drawn) | 1.38% (inactive)
48 | COc1cccc(Nc2nc(N)c([N+](=O)[O-])c(NCc3ccco3)n2)c1 | 9.57% (inactive)
